Six compounds from PubChem BioAssay (EPA / NIEHS) can be followed below.

Assay [1] deals with Paired box protein Pax-6 (Homo sapiens) (UniProt P26367). The assay can be described thus: ATG_Pax6_CIS: Attagene CIS-FACTORIAL HepG2 Assay for human Paired Box 6 (PAX6) (AID 2282956). The following applies: HepG2 CIS-FACTORIAL PAX6 reporter transcription, RNA readout; actives raise or lower the signal. Summed up:
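DMSO-referenced bidirectional fits of reporter mRNA fluorescence; HepG2 with transient cis-promoter MRTUs, 24 h post-dose, RT-PCR plus capillary electrophoresis detection.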

Assay [2] is described as follows: ATG_PXRE_CIS: Attagene CIS-FACTORIAL HepG2 Assay for human Pregnane X Receptor Element (PXRE) (AID 2282957). The following applies: HepG2 Attagene CIS-FACTORIAL PXRE reporter, mRNA; actives raise or lower the signal. Summed up: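 Read-out: fluorescence of reporter-specific RT-PCR products resolved by capillary electrophoresis, fitted bidirectionally relative to DMSO. Human HepG2 liver cells carried transfected cis-promoter reporter units and were exposed to chemicals for 24 h.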

The nature of assay [3]: ATG_PPRE_CIS: Attagene CIS-FACTORIAL HepG2 Assay for human Peroxisome Proliferator-activated Response Element (PPRE) (AID 2282958). To be noted: HepG2 PPRE cis-element reporter, Attagene transcription factor profiling; actives raise or lower the signal. Summed up:
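After human HepG2 hepatoma cells were transiently transfected with cis-promoter reporter constructs, they were exposed to test chemicals for 24 hours. Reporter RNA was then reverse-transcribed, PCR-amplified, FAM-labeled, HpaI-digested and quantified by capillary electrophoresis.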

Assay [4] can be described thus: ATG_RORE_CIS: Attagene CIS-FACTORIAL HepG2 Assay for human RAR-related Orphan Receptor Element (RORE) (AID 2282959). The following applies: HepG2 Attagene cis-factorial RORE reporter, mRNA; actives raise or lower the signal. Put shortly: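 Measured here: transcript induction of a cis-regulated reporter in HepG2 cells transiently transfected via FuGene 6. After 24 h, RNA was processed by RT-PCR and fluorescent capillary electrophoresis; DMSO defined baseline activity.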

Assay [5] can be described thus: ATG_Sox_CIS: Attagene CIS-FACTORIAL HepG2 Assay for human SRY-box transcription factor (SOX) (AID 2282960). To be noted: HepG2 Attagene cis-factorial SOX reporter, mRNA; actives raise or lower the signal. Put shortly:
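Using transiently transfected HepG2 cells, reporter transcription driven by cis elements was assessed 24 h after dosing. Signal was fluorescence of capillary-separated RT-PCR products, with DMSO defining baseline activity.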

Assay [6] concerns the target Transcription factor Sp1 (Homo sapiens) (UniProt P08047). In words: ATG_Sp1_CIS: Attagene CIS-FACTORIAL HepG2 Assay for human Specificity Protein 1 (Sp1) (AID 2282961). The following applies: HepG2 Sp1 cis-reporter transcription, actives raise or lower the signal. Summed up:
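After transient transfection of HepG2 cells with cis-promoter reporter units and 24 h chemical treatment, reporter transcripts were quantified by RT-PCR and capillary electrophoresis fluorescence. Gain- and loss-of-signal fitted against DMSO.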

Assay [7] can be described thus: ATG_SREBP_CIS: Attagene CIS-FACTORIAL HepG2 Assay for human Sterol Regulatory Element Binding (SREBP) (AID 2282962). To be noted: HepG2 Attagene cis-factorial SREBP reporter, mRNA; actives raise or lower the signal. Put shortly:
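In this cis-format assay, HepG2 liver cells express reporters controlled by promoter elements responsive to native transcription factors. Exposure lasts 24 h; reporter mRNA fluorescence from capillary electrophoresis gives the signal, fitted bidirectionally against DMSO.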

Assay [8] concerns the target Signal transducer and activator of transcription 3 (Homo sapiens) (UniProt P40763). The assay can be described thus: ATG_STAT3_CIS: Attagene CIS-FACTORIAL HepG2 Assay for human Signal Transducer and Activator of Transcription 3 (STAT3) (AID 2282963). The following applies: HepG2, Attagene cis-factorial STAT3 reporter transcription; actives raise or lower the signal. Put shortly:
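Cis-factorial format: endogenous transcription factors in HepG2 drive transfected reporter units. After 24 h treatment, reporter RNA was reverse-transcribed, amplified, FAM-labelled and HpaI-digested before CE analysis; activity scored in both directions against DMSO.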

Assay [9] can be described thus: ATG_TA_CIS: Attagene CIS-FACTORIAL HepG2 Assay for human TA Basal Promoter (AID 2282964). The following applies: HepG2 Attagene CIS-factorial TA basal promoter reporter; actives raise or lower the signal. Summed up:
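Multiplexed mRNA reporter assay, HepG2, 24 h. Reporter cDNA amplified, 6-FAM primer-extended, HpaI-cut, CE-sized; DMSO = negative control and baseline.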

Assay [10] in a line: ATG_TCF_b_cat_CIS: Attagene CIS-FACTORIAL HepG2 Assay for human T-Cell-Factor with beta-catenin (TCF/b-cat) (AID 2282965). To be noted: HepG2 TCF/beta-catenin cis-reporter transcription, actives raise or lower the signal. Put shortly: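 Endogenous TCF/LEF activity read as reporter transcript level via RT-PCR and capillary electrophoresis fluorescence in transfected HepG2, 24 h exposure; gain or loss of signal fitted against DMSO controls.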

Assay [11] can be described thus: ATG_TAL_CIS: Attagene CIS-FACTORIAL HepG2 Assay for human TAL Basal Promoter (AID 2282966).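 Further: background control endpoint measuring basal TAL promoter reporter mRNA not a specific factor.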 To be noted: HepG2 Attagene cis-factorial TAL promoter reporter; actives raise or lower the signal. Put shortly: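 HepG2, transient MRTU transfection, 24 h compound exposure; RNA → oligo(dT) RT → PCR → 6-FAM primer extension → HpaI digest → CE fluorescence. Bidirectional curve fit vs DMSO. Background-control readout.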

Assay [12] can be described thus: ATG_TGFb_CIS: Attagene CIS-FACTORIAL HepG2 Assay for human Transforming Growth Factor (TGF) (AID 2282967). The following applies: HepG2 Attagene CIS TGFb reporter, mRNA transcription; actives raise or lower the signal. Put shortly:
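Transcript-level reporter readout: HepG2 transfectants, 24 h exposure, RNA to cDNA, reporter-specific PCR, fluorescent primer extension, capillary sizing against ROX standards. Gain- or loss-of-signal relative to DMSO.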

Assay [13] is described as follows: ATG_VDRE_CIS: Attagene CIS-FACTORIAL HepG2 Assay for human Vitamin D Receptor Element (VDRE) (AID 2282968). The following applies: HepG2 VDRE cis-reporter transcription, actives raise or lower the signal. Summed up: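 Measures endogenous factor activity through cis-element-driven reporter transcripts in transiently transfected HepG2. Cells are treated 24 h; reporter mRNA is quantified by RT-PCR and capillary electrophoresis; fitting is bidirectional.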

The target of assay [14] is Estrogen receptor (Homo sapiens) (UniProt P03372). The assay can be described thus: ATG_ERa_TRANS: Attagene TRANS-FACTORIAL HepG2 Assay for human Estrogen Receptor alpha (ERa) (AID 2282970; active means hit-call score of the fitted dose curve at least 0.9, where 1 is the maximum). To be noted: HepG2 Attagene TRANS ERa GAL4 reporter, mRNA. Put shortly: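 Reporter mRNA induction after 24 hours, detected by fluorescent RT-PCR and capillary electrophoresis, gives the read-out. Cells are HepG2 transiently transfected with GAL4-UAS reporter transcription units responding to chimeric NR-Gal4. Activity is taken as gain of signal over DMSO baseline.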
Chain of Estrogen receptor (Homo sapiens) (P03372 whole entry, looked up, the tested form may be a part): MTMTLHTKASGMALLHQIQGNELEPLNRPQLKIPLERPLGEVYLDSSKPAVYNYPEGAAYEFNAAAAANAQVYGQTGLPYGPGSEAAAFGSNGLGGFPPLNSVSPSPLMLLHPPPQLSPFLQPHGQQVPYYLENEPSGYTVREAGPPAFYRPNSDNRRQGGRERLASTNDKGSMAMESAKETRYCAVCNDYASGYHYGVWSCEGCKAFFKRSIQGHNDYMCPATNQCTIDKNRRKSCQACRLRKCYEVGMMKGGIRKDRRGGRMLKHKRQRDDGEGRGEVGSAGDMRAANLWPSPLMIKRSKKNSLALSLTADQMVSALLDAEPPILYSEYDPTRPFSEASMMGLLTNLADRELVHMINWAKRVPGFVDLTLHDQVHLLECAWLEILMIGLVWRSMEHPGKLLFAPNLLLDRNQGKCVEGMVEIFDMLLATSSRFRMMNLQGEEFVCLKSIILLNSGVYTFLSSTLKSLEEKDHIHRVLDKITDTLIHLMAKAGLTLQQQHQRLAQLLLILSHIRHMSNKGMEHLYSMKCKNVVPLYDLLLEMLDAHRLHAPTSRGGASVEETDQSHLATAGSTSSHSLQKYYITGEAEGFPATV

Assay [15] addresses X-box-binding protein 1 (Homo sapiens) (UniProt P17861). The assay can be described thus: ATG_Xbp1_CIS: Attagene CIS-FACTORIAL HepG2 Assay for human X-box Binding Protein 1 (XBP1) (AID 2282972). The following applies: HepG2 XBP1 cis-element reporter, Attagene multiplex; actives raise or lower the signal. Put shortly: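 Changes in reporter transcript abundance, read by RT-PCR and capillary electrophoresis, reflect endogenous transcription factor activity. Transfected HepG2 cells received compound for 24 hours; DMSO defined baseline for bidirectional analysis.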

A short description of assay [16]: ATG_M_19_TRANS: Attagene TRANS-FACTORIAL HepG2 Assay for M19 Transcription Factor (Internal Marker) (AID 2282974; active means hit-call score of the fitted dose curve at least 0.9, where 1 is the maximum). To be noted: HepG2 Attagene TRANS-FACTORIAL M19 internal marker reporter. Summed up: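 Gain-of-signal in reporter mRNA, relative to DMSO, was scored from capillary electrophoresis fluorescence. HepG2 cells carried transiently transfected multiple reporter transcription units and were incubated with test chemicals for 24 h.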

Assay [17] can be described thus: ATG_GAL4_TRANS: Attagene TRANS-FACTORIAL HepG2 Assay for GAL4 (Internal Marker) (AID 2282976; active means hit-call score of the fitted dose curve at least 0.9, where 1 is the maximum). To be noted: HepG2 Attagene TRANS GAL4 internal marker reporter. Summed up:
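RT-PCR/capillary electrophoresis readout of reporter mRNA. HepG2, transient MRTU transfection (GAL4-UAS reporters), 24 h compound exposure. Background-control endpoint, positive direction vs DMSO baseline.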

A short description of assay [18]: ATG_PBREM_CIS: Attagene CIS-FACTORIAL HepG2 Assay for human Phenobarbital-responsive Enhancer Module (PBREM) (AID 2282955). To be noted: HepG2 PBREM cis-reporter, Attagene multiplexed transcription; actives raise or lower the signal. Put shortly:
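Readout: reporter mRNA, fluorescent RT-PCR fragments separated by capillary electrophoresis. System: HepG2 transiently transfected with cis-regulated reporter units. Exposure: 24 h. Analysis: bidirectional, DMSO baseline.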

For assay [19], the target named is Steroid hormone receptor ERR1 (Homo sapiens) (UniProt P11474). The assay can be described thus: ATG_ERRa_TRANS: Attagene TRANS-FACTORIAL HepG2 Assay for human Estrogen-Related Receptor alpha (ERRa) (AID 2282971; active means hit-call score of the fitted dose curve at least 0.9, where 1 is the maximum). The following applies: HepG2 Attagene TRANS reporter, ERRa transactivation. Put shortly:
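Transfected HepG2, 24 h dosing, ERRa-Gal4 chimera driving GAL4-UAS reporter. Readout: reporter mRNA via RT-PCR plus capillary electrophoresis (fluorescence). Positive direction vs DMSO control.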

Assay [20] addresses Nuclear receptor subfamily 1 group I member 3 (Homo sapiens) (UniProt Q14994). In words: ATG_CAR_TRANS: Attagene TRANS-FACTORIAL HepG2 Assay for human Constitutive Androstane Receptor (CAR) (AID 2282969; active means hit-call score of the fitted dose curve at least 0.9, where 1 is the maximum;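 further: activators raise reporter mRNA above DMSO so AC50 marks induction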). The following applies: HepG2 Attagene TRANS-FACTORIAL CAR reporter. Put shortly:
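Signal is reporter mRNA induction relative to DMSO, measured 24 h after dosing by RT-PCR with fluorescent primer extension and capillary electrophoresis. Human HepG2 liver cells carried transiently transfected chimeric NR-Gal4/GAL4-UAS reporter constructs.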

Values joined by “and” are separate entries in the source; they are usually repeats but may differ in a detail not shown here. Identical values can stand only once. Records with an inconclusive call do not appear. Some structures have more than one record in an assay (separate samples or runs), and their calls can disagree. Active and inactive are the calls of the source. How the source made its calls, unless noted: active means hit-call score of the fitted dose curve at least 0.9, where 1 is the maximum; inactive means score below 0.9.

Chain of Signal transducer and activator of transcription 3 (Homo sapiens) (P40763 whole entry, looked up): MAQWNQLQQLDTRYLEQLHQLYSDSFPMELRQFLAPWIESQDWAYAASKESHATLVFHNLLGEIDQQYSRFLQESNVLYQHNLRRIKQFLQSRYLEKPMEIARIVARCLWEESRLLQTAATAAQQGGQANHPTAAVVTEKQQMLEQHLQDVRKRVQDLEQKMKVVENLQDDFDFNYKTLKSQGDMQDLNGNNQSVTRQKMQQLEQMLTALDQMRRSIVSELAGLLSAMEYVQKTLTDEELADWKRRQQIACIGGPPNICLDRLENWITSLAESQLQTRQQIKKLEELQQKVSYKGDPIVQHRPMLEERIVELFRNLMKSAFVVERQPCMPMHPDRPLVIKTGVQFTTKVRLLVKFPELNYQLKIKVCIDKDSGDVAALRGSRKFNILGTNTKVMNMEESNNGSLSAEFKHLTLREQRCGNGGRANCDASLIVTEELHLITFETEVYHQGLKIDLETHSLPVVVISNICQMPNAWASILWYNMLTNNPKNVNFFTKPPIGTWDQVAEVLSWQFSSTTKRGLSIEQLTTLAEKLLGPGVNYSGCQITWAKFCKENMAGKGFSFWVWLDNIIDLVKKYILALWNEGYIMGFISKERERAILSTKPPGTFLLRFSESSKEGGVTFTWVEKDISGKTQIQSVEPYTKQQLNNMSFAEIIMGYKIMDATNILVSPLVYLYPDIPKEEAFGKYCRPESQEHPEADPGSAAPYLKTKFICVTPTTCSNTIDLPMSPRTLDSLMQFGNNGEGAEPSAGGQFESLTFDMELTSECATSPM
Chain of Transcription factor Sp1 (Homo sapiens) (P08047 whole entry, looked up): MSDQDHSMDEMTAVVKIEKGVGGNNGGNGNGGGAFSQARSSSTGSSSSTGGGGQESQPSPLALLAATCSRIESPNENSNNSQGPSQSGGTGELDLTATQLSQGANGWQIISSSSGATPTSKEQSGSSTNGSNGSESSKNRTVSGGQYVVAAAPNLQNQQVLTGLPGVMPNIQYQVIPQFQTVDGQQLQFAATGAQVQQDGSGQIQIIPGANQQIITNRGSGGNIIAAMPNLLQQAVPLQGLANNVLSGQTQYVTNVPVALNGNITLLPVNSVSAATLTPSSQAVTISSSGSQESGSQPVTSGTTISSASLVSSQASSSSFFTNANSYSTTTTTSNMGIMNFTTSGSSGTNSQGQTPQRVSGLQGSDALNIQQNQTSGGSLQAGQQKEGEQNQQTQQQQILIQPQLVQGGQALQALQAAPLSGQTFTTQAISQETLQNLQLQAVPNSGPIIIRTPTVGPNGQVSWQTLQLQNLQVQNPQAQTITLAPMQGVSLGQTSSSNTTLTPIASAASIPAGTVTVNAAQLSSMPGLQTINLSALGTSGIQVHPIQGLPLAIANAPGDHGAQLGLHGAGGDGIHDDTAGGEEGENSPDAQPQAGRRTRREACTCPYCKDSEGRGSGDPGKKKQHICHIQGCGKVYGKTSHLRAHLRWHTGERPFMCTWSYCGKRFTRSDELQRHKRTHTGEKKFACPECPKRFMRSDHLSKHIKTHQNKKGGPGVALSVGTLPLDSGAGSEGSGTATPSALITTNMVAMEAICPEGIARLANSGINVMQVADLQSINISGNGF
Chain of X-box-binding protein 1 (Homo sapiens) (P17861 whole entry, looked up): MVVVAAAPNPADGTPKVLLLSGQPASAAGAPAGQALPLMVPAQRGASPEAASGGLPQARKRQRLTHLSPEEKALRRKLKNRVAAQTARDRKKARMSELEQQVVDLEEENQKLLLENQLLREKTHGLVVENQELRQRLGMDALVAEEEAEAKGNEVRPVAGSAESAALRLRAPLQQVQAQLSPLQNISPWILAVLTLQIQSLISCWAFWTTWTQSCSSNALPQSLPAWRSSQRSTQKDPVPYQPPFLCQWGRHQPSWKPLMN
Chain of Paired box protein Pax-6 (Homo sapiens) (P26367 whole entry, looked up): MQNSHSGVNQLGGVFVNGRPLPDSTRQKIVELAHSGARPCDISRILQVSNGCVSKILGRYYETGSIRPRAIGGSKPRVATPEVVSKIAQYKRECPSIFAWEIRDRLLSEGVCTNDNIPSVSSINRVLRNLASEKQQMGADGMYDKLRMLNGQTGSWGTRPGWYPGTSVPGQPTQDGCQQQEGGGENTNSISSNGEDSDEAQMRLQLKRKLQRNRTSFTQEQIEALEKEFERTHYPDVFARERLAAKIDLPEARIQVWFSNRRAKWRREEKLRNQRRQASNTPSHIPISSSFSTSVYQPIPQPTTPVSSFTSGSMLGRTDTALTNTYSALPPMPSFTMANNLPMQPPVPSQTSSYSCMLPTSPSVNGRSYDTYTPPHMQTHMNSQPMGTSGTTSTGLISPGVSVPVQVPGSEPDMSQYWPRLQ
Chain of Nuclear receptor subfamily 1 group I member 3 (Homo sapiens) (Q14994 whole entry, looked up, the tested form may be a part): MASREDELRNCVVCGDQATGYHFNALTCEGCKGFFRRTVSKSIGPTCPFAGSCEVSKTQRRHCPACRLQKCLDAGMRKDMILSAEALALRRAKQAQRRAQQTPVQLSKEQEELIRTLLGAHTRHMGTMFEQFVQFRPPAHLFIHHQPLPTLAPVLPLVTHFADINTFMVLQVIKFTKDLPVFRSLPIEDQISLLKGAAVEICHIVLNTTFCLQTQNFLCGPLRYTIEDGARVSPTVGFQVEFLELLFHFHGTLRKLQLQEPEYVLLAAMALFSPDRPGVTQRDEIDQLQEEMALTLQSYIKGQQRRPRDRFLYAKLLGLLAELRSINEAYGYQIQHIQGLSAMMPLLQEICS
Chain of Steroid hormone receptor ERR1 (Homo sapiens) (P11474 whole entry, looked up, the tested form may be a part): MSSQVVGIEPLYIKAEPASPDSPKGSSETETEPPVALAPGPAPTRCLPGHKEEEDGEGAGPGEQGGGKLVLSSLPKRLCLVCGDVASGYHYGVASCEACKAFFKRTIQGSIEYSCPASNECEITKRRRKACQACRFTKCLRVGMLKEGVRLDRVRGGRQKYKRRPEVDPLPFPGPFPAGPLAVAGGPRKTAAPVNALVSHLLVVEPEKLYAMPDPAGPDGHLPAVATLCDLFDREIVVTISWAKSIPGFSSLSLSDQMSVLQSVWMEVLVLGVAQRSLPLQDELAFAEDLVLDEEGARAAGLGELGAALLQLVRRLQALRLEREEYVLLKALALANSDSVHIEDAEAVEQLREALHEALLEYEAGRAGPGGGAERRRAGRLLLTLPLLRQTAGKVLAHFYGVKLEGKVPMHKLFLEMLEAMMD

With `CC(C)CCOC(=O)CC(C)C`, the compound was called inactive in [1], in assay [2], in assay [3], in [4], in [5] and in [6]. Moreover, the compound was called inactive in assay [7], in [8], in assay [9], in [10], in assay [11] and in assay [12]. The call in assay [13], in [14], in assay [15], in [16] and in assay [17] was inactive.

In the case of `CCO[Si](CC)(OCC)OCC`, the result in assay [18], in assay [1], in assay [4], in assay [5], in assay [6] and in [7] was inactive. For the same compound, the call in assay [8], in assay [9], in assay [11], in assay [13], in assay [15] and in [17] was inactive. In assay [10], the AC50 (as a rule, the midpoint of the concentration-response curve, whichever way the signal moves) was 173 µM (active).

`NNC(=O)OCc1ccccc1`: the outcome in assay [18], in assay [1], in assay [3], in [4], in assay [5] and in assay [6] was inactive. For the same compound, the outcome in [7], in assay [8], in assay [9], in [10], in assay [11] and in assay [12] was inactive. Also, the call in [13], in assay [14], in assay [19], in [15], in assay [16] and in assay [17] was inactive.

For `C/C=C(\C)C(=O)OC/C=C(\C)CCC=C(C)C`, the compound was classed as inactive in assay [1], in assay [2], in [4], in assay [5], in assay [6] and in [8]. Besides, the compound was classed as inactive in assay [9], in assay [10], in assay [11], in assay [12], in assay [13] and in assay [14]. The compound was called inactive in assay [15]. In addition, the AC50 in assay [3] was 39.6 µM (active); in assay [7], 61.3 µM (active).

For `CC(C)CCCC(C)(C)O`, the result in [18], in [1], in [3], in [4], in assay [5] and in assay [6] was inactive. Further, the call in assay [7], in assay [8], in assay [9], in assay [10], in assay [11] and in [12] was inactive. For the same compound, the compound was called inactive in [13], in [20], in [15], in assay [16] and in assay [17].

For the compound `C#C[C@]1(O)CC[C@H]2[C@@H]3CCc4cc(O)ccc4[C@H]3CC[C@@]21C`, the compound was called inactive in [1], in [2], in assay [3], in assay [4], in assay [5] and in assay [6]. Further, the compound was called inactive in assay [7], in [9], in assay [10], in assay [11], in [12] and in assay [15]. The result in [16] and in [17] was inactive. In addition, the AC50 is 3.19 µM (active) [middle of 4 runs] in assay [2]; 67.3 µM (active) and 60.7 µM (active) and 26.4 µM (active) in [4]; 130 µM (active) and 54.9 µM (active) in [5]; 169 µM (active) and 44.8 µM (active) in [6]; 132 µM (active) in assay [9]; 19.2 µM (active) and 19.8 µM (active) in assay [10]. Moreover, the AC50 in assay [11] was 152 µM (active) and 78.2 µM (active); in assay [12], 100 µM (active); in assay [15], 59.6 µM (active) [middle of 4 runs].
